HPGD inh = qHTS Assay for Inhibitors of HPGD (15-Hydroxyprostaglandin Dehydrogenase); purified HPGD, NADH fluorescence kinetic, PGE2 substrate; Potency, µM, inactives show top-dose activity change, negative = inhibition, hits mostly inhibitors; hit rate 4.3% among 150,000; note: potency is the fitted concentration of half-maximal effect
Target sequence (P15428 whole entry, looked up): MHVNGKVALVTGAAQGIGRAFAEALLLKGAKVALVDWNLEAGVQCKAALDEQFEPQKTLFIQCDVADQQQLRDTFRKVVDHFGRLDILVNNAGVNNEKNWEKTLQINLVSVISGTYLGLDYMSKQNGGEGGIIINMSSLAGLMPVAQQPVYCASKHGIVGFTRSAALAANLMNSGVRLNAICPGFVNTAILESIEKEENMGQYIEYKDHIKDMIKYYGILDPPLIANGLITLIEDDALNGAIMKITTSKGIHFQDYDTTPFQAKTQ
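20 nM HPGD preincubated 15 min at room temperature with compound in 50 mM Tris-HCl pH 8, 0.01% Tween 20. Started with 1 mM NAD+ and 30 uM prostaglandin E2; NADH fluorescence (360/450 nm) read 5 times over 30-s intervals, last minus first.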
ALOX12 inhib = qHTS Assay for Inhibitors of 12-hLO (12-human lipoxygenase); purified 12-hLO, xylenol orange hydroperoxide absorbance; Potency, µM (highest dose often 57.1 µM), for the others: at the top dose activity change, negative = inhibition, hits mostly inhibitors; hit rate 0.12% among 150,000; active = well fitted curve in the direction sought with a large enough effect; inconclusive = small, poorly fitted or top-dose-only effect, or another doubt; inactive = no such curve, though single readings can be large; an effect the other way counts as inactive or inconclusive; note: potency is the fitted concentration of half-maximal effect; nearly all actives have a fitted effect of over 55% in size
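Xylenol orange chromogenic assay: hydroperoxide from 12hLO oxidises Fe(II), giving red-shifted Fe(III)-XO absorbance. Conditions: 150 nM enzyme, 40 uM arachidonic acid, 25 mM Hepes pH 7.0, 0.01% Triton X-100, 30 min, room temperature.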
IMPase Li inh = qHTS Assay for Identifying the Cell-Membrane Permeable IMPase Inhibitors: Potentiation with Lithium; AID 1457, 2008; Potency, µM (highest dose often 59.4 µM), without a hit: at the highest dose activity, negative = IMPase inhibition, actives largely listed as inhibitors; CHO-M1 cells, IP1 TR-FRET (IP-One), carbachol + lithium; hit rate 0.35% among 210,000; active = well fitted curve in the direction sought with a large enough effect; inconclusive = small, poorly fitted or top-dose-only effect, or another doubt; inactive = no such curve, though single readings can be large; an effect the other way counts as inactive or inconclusive;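 note: IP1 builds up when IMPase is blocked and the TR-FRET signal falls; potency is the fitted concentration of half-maximal effect; plate controls were basal vehicle for no effect and high inhibitor control for full effect; nearly all actives have a fitted effect of over 50% in size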
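IP1 accumulation measured by competitive TR-FRET in lysed CHO-M1 cells after 30 min compound exposure at 37C, with a small lithium addition to potentiate weak responses. Hill-equation AC50 from ratio and donor-channel data.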
ALDH1A1 block = qHTS Assay for Inhibitors of Aldehyde Dehydrogenase 1 (ALDH1A1); Aldehyde dehydrogenase 1A1 (Homo sapiens), P00352; Purified ALDH1A1, NADH fluorescence, propionaldehyde substrate; Potency, µM (top dose mostly 75.3 µM), for inactives: at the highest dose activity, negative = inhibition, actives largely listed as inhibitors; AID 1030, 2008; hit rate 7.3% among 220,000;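 note: potency is the fitted concentration of half-maximal effect; plate controls were no enzyme wells and a reference inhibitor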
PNC inhibitor = High Content Assay for Compounds that inhibit the Assembly of the Perinucleolar Compartment; hit rate 3.1% among 140,000; AID 2417, 2010; PC3M PTB-GFP, PNC prevalence imaging, 16 h; hits give low values; activity change (PNC), negative = inhibition, % at 10 µM;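 active = readout at or below -70, meaning at least 70% loss of cells showing the perinucleolar compartment, a nuclear body marking cancer cells; inconclusive = readout between -30 and a set limit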;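 note: plate controls were DMSO wells for no effect and camptothecin positive control wells for full effect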
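Compounds are pinned in duplicate onto adhered PC3M cells stably expressing GFP-tagged PTB and incubated 16 h at 37 C. Cells are then fixed, nuclei stained with Hoechst, and PNC-positive cells counted.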
IMPase cell inh = qHTS Assay for Identifying the Cell-Membrane Permeable IMPase Inhibitors. CHO-M1 cells, IP1 accumulation, HTRF TR-FRET ratio. 120,000 tested, under 10 active. AID 901, 2007. Inositol monophosphatase 1 (Rattus norvegicus), P97697. inhibition (IP1 accumulation), % at 46.1 µM; active = well fitted curve in the direction sought with a large enough effect in the signal ratio, not every such curve was filed as active; inconclusive = small, poorly fitted or top-dose-only effect, or a change in a side signal; inactive = no such curve, though single readings can be large or run the other way; the % refers to the signal ratio;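 note: cells stimulated with carbachol in lithium chloride buffer; plate controls were DMSO basal wells for no effect and reference inhibitor wells for full effect; higher means more IMPase inhibition seen as more IP1 and lower FRET ratio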
Target sequence (P97697 whole entry, looked up): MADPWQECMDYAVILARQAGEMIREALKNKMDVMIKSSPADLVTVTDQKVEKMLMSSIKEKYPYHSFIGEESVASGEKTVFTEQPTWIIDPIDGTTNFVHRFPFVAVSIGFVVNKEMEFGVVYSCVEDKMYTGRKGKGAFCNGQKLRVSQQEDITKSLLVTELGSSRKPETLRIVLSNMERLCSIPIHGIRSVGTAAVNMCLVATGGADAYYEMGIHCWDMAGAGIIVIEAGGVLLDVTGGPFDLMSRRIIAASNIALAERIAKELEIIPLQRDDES
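CHO-M1, 2000 cells/well, cultured 16–30 h; cpd up to 46 uM; carbachol (50 uM solution, stimulation buffer w/ 50 mM LiCl, pH 7.4), 30 min 37C; IP-One TR-FRET, 10 min RT; Ex 320/Em 665, 620; Hill-fit AC50.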
* marks the source's active call; other numbers are inactive results; ? = inconclusive; · = not tested or not shown; [ ] = dose if it differs, or a comment. Compounds with a hit are over-represented: about 11% of the library has one in this group of screens. Unless noted, calls come from the whole dose curve; as a rule, active = well fitted inhibition curve with a large enough effect (not every such curve was filed as active); inconclusive = small, poorly fitted or top-dose-only effect, or another doubt; inactive = no such curve, though single readings can be large or run the other way. Unless noted, % is set by controls: 0 for no effect and ±100 for the full control effect.

SMILES	HPGD inh	ALOX12 inhib	IMPase Li inh	ALDH1A1 block	PNC inhibitor	IMPase cell inh
O=C1[C@@H]2C(c3cccnc3)=NO[C@@H]2C(=O)N1c1ccc2ccccc2c1	·	·	·	1.6µM*	·	·
CC1(c2ccc3noc(-c4cccc(F)c4)c3c2)OCCO1	·	·	7%	-2%	·	·
Cc1ccc2[nH]c3c(c2c1)CN(C(=O)CN1CCN(c2cccc(C)c2C)CC1)CC3	?	-17%	-5%[38.3 µM]	4.5µM*	?	8
O=C(Nc1ccc(S(=O)(=O)N2CCc3ccccc32)cc1)c1ccc2c(c1)OCO2	-8%	-3%	12%	18µM*	?	-1
CNC(=O)Nc1cccc(NC(=O)NC)n1	-18%	0%	-10%[38.3 µM]	-2%	-10	-2
Cc1cc(NC(=O)CCC(=O)N(CCC(C)C)CC(=O)NCC2CCCO2)no1 (stereo not drawn)	0%	1%	-30%[38.3 µM]	-5%	0	24
O=C(c1scc2c1CCCC2)N1CCCCC1	8.9µM*	-2%	20%[38.3 µM]	-8%	?	-1
CCOc1cc(C=C2C(=O)c3ccccc3C2=O)ccc1OCC(=O)Nc1ccc(C)cc1	·	14%	·	15µM*	28	-25
CCN1C(=O)[C@H]2[C@H]3[C@H](O)[C@H](O)C/C(=N/O[C@@H]4O[C@@H](COC(C)=O)[C@@H](OC(C)=O)[C@@H](OC(C)=O)[C@H]4OC(C)=O)[C@H]3CC[C@@H]2C1=O	·	·	·	0%[13.5 µM]	·	·
CCOc1ccc(NC(=O)Cn2nnc3c(cnn3-c3ccc(F)cc3)c2=O)cc1	·	·	-2%	7.9µM*	·	·
CC(C)C(=O)NC(=S)Nc1sc2c(c1C(N)=O)CCCC2	14µM*	1%	1%	7.1µM*	-109*	·
O=C(NCc1ccccc1)c1csc2c1CCCCC2	8.9µM*	0%	7%[38.3 µM]	18µM*	-29	11
Cc1cc(S(=O)(=O)N2CCN(c3ccccc3O)CC2)c(C)s1	-6%	-6%	5%[38.3 µM]	?	40	0
CC(C)(C)OC(=O)C1=NOC2(C=CC(=O)C=C2)C1	-8%	·	25%	12%	·	·
O=c1[nH]c(=S)c2ncn(-c3ccccc3)c2[nH]1	·	·	·	25µM*	·	·
COc1ccc(-n2c(CN3CCC(C(N)=O)CC3)nc3ccc([N+](=O)[O-])cc3c2=O)c(OC)c1	·	·	21%	9.5µM*	·	·
Cc1cc(OCC(=O)N2CCCCCC2)ccc1[N+](=O)[O-]	-6%	-1%	-3%	-11%	?	·
CC(=O)O[C@@H]1CC2C(C)(C)C(=O)C=C[C@]2(C)C2CC[C@]3(C)C(=CC[C@H]3C3CO[C@@H](C(C)(C)O)[C@H](O)C3)[C@@]21C (stereo partly drawn)	-9%	·	12%	2%	·	·
O=C(O)CC[C@]1(C(=O)O)CCC(=O)c2ccccc21	1%	-3%[11.4 µM]	-6%	0%[13.5 µM]	·	·
CCOc1ccc(NC(=S)Nc2cc(C)[nH]n2)cc1	·	·	4%	14µM*	·	·
CCN1C(=O)[C@H]2[C@H]3[C@H](O)[C@H](O)C/C(=N/OCc4ccccc4)[C@@H]3CC[C@@H]2C1=O	·	·	·	4%[13.5 µM]	·	·
O=C(O)c1ccccc1SC1CC(=O)N(C2CCCCC2)C1=O (stereo not drawn)	-8%	0%	8%	0.63µM*	40	-5
Cc1ccc(C(NC(=O)N2CC(C)OC(C)C2)C(Cl)Cl)cc1F (stereo not drawn)	-7%	-2%	13%	10µM*	?	2
Cc1ccc(C(=O)c2no[n+]([O-])c2C(=O)c2ccc(C)cc2)cc1	20µM*	0%	3%	0.5µM*	12	·
COC(=O)c1cc(=O)nc2sc3cc(OC)ccc3n12	-9%	1%	6%	16µM*	?	2
SMILES	HPGD inh	ALOX12 inhib	IMPase Li inh	ALDH1A1 block	PNC inhibitor	IMPase cell inh
CC(C)(C)CC(C)(C)c1ccc(O)c(C[N+](C)(C)[O-])c1	-15%	-3%[11.4 µM]	-5%	-9%[13.5 µM]	·	·
COc1ccccc1NC(=S)NNC(=S)Nc1ccc(OC(F)F)cc1	-19%	-7%	15%	7.1µM*	14	5
COc1ccc(C2NC(=O)NC3=C2CCc2ccccc23)cc1 (stereo not drawn)	?	-19%	-4%[38.3 µM]	?	-6	7
CCOC(=O)CNC(=O)N1CCCC(CNS(=O)(=O)c2cccs2)C1 (stereo not drawn)	·	·	6%	-7%	·	·
COCCOC(=O)C1=C(C)NC(=O)N(C(C)=O)C1c1ccc(Cl)cc1 (stereo not drawn)	-10%	-2%	-4%[38.3 µM]	-7%	-7	16
CCc1ccc(NC(=O)CC2C(=O)Nc3c2c(=O)n(C)c(=O)n3C)cc1 (stereo not drawn)	-19%	8%	-10%[38.3 µM]	100µM*	36	3
O=C(Nc1ccccc1)N1CC2(CCN(C(=O)c3cnccn3)CC2)C1	-8%	0%	-2%	13%	·	·
O=C(c1c(O)c2ccc(Cl)cc2[nH]c1=O)C1CC1	-1%	-2%	?	1%	·	2
O=P(O)(O)OC1[C@H](O)[C@H](OP(=O)(O)O)C(OP(=O)(O)O)[C@H](OP(=O)(O)O)[C@H]1O (stereo partly drawn)	-7%	-2%[0.00818 µM]	7%	15%[2.48 µM]	·	·
Cc1ccc(SCCNC(=O)CN(c2cccc(C)c2C)S(C)(=O)=O)cc1	·	·	·	·	·	-2
COCCNc1nc(C(C)(C)C)nc2c1nnn2Cc1ccccc1Cl	-8%	-4%	37%[38.3 µM]	-10%	-102*	5
CC(C)c1nnc(NC(=O)C2CCCCC2)s1	-13%	3%	3%	-11%	-118*	-15
O=C(COC(=O)c1ccccn1)Nc1ccccc1Cl	-2%	-3%	4%[38.3 µM]	22µM*	0	-1
CC1(C)CC(CCN(Cc2ccccc2)C(=O)c2ccco2)(c2ccccc2)CCO1 (stereo not drawn)	-12%	-10%	8%	25µM*	-11	8
O=C(CSc1ccc2ccccc2n1)c1ccc2c(c1)OCO2	8.9µM*	-5%	35%[38.3 µM]	?	?	16
CS(=O)(=O)Nc1ccc(C2=NN(C(=O)c3ccco3)C(c3cccc(F)c3)C2)cc1 (stereo not drawn)	·	·	-10%	14µM*	·	·
Cc1occc1-c1nnc(SCCCC(=O)c2ccc(F)cc2)n1C	-14%	11%	5%[38.3 µM]	?	-10	2
COc1ccccc1NC(=O)CCC(=O)c1ccc(-c2ccccc2)cc1	18µM*	-3%	-1%	-7%	-9	·
Cc1ccc(-c2nc(NC(=O)CSc3ccc4ccccc4n3)ns2)cc1	-2%	4%	?	4%	30	3
O=[N+]([O-])c1cccc(/C=N/n2c(-c3cccnc3)n[nH]c2=S)c1	20µM*	-1%	0%	10µM*	20	·
NC(=S)NN=C1C2CC3CC(C2)CC1C3	·	·	5%	25µM*	·	·
O=C(NCC1CCCO1)c1nc2c(nnn2Cc2ccc(F)cc2)c(=O)[nH]1 (stereo not drawn)	14µM*	-2%	-5%[38.3 µM]	1%	-16	-7

Assay outcomes from PubChem.
